Our source for the composite z-score and z-score values is PubChem BioAssay.

Assay [1] deals with Wnt5a (protein binding on small-molecule microarray). The assay can be described thus: small molecules binding Wnt5a protein – biophysical, small-molecule microarray, 635/667 nm fluorescence, primary screen (AID 1142).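 Note: fluorescence read at 667 nm with signal to noise per printed feature.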 The note with it: 635 nm fluorescence, higher = more signal.
Assay [2] in a line: ATP-based viability of Huh7 replicon cells – cell-based, CellTiter-Glo luminescence, basal, 48 h, cytotoxicity control for HCV replication inhibitor project, primary screen (AID 1143).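 Note: Huh7 hepatoma cells carrying a hepatitis C replication reporter with no stimulus; test concentration not given here.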 The following applies: higher = more signal, called active from +8 up or from −8 down. A general note: In antiviral work, replicon cells carry a viral genome segment that copies itself.
Assay [3] in a line: Pseudomonas biofilm growth suppression – PAO1 strain, BacTiter-Glo luminescence, LB-PBS, primary screen (AID 1144). The following applies: P. aeruginosa PAO1 biofilm, 12 h, higher = more signal.
Assay [4] is described as follows: basal CRE-LacZ reporter activity in PC12 – cell-based, unstimulated, primary screen (AID 1145). The note with it: no forskolin, luminescence, 4.5 h, higher = more signal, called active from +8 up or from −8 down.
Assay [5] in a line: forskolin-driven CRE-LacZ activity in PC12 – cell-based, CRE-LacZ reporter, forskolin-stimulated, primary screen (AID 1146).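 Note: PC12 cells with 6xCRE LacZ reporter stimulated by forskolin 10 µM; beta-galactosidase reporter signal reflecting CREB driven transcription.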 The note with it: luminescence, 4.5 h, higher = more signal, called active from +8 up or from −8 down.
Assay [6] concerns the target Streptavidin (Streptomyces avidinii) (UniProt P22629). The assay can be described thus: compounds binding control protein streptavidin – biophysical, small-molecule microarray, 635/667 nm fluorescence, artefact control for SMM compound annotation, primary screen (AID 1147).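 Note: signal reflects streptavidin binding to arrayed compounds as a control protein.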 The note with it: higher = more signal.
Assay [7] in a line: probe aInhba binding on compound microarray – biochemical, small-molecule microarray, 635/667 nm fluorescence, primary screen (AID 1148).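 Note: score merges 667nm spot fluorescence with signal-to-noise for antibody binding to printed compounds.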 The note with it: higher = more signal.
Assay [8] concerns the target Torsin-1A (Homo sapiens) (UniProt O14656). The assay can be described thus: TOR1A wild-type binding on microarray – cell lysate, small-molecule microarray, lysate, 635/667 nm, primary screen (AID 1149). The following applies: COS7 hTOR1A-WT lysate, 635 nm fluorescence, higher = more signal.
The target is the same in assay [9]. The assay can be described thus: torsin A mutant lysate binding on microarrays – cell lysate, small-molecule microarray, COS7 lysate, 635/667 nm fluorescence, primary screen (AID 1150).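 Note: score pools 667 nm emission and signal to noise measuring lysate protein binding.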 The note with it: COS7 hTOR1A mutant lysate, 635 nm fluorescence, higher = more signal.
For assay [10], the system named is Sonic hedgehog protein (Shh). The experiment in a line: Sonic hedgehog microarray binding compounds – biochemical, small-molecule microarray, 635/667 nm fluorescence, primary screen (AID 1151).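 Note: Shh protein binding to compounds spotted on small-molecule microarray slides; score combines spot fluorescence intensity with signal-to-noise across triplicate slides.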 The note with it: 635 nm fluorescence, higher = more signal.

Calls of active or inactive are those of the source. Unless noted, the rule behind the calls is not given here.

Sequence of Streptavidin (Streptomyces avidinii) (P22629 whole entry, looked up): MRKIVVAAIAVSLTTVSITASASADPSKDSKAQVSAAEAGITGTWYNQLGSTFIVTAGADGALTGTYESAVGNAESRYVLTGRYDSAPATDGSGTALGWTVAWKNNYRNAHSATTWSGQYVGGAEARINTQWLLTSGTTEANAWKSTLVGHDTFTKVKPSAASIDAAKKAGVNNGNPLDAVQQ
Sequence of Torsin-1A (Homo sapiens) (O14656 whole entry, looked up): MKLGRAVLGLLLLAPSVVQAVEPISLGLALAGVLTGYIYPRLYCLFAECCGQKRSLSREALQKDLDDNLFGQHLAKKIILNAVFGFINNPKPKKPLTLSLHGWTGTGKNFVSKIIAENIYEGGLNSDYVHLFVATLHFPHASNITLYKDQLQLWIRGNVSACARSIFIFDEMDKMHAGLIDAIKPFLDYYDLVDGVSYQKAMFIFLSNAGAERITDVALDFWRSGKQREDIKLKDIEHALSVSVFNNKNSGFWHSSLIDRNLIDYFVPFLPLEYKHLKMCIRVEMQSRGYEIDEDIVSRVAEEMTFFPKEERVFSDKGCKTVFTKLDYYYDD

In the case of `CO[C@@H]1COC(=O)[C@H](CCSC)NC(=O)CC=C[C@@H](C)COC(=O)[C@H](C)NC(=O)CC=C[C@H]1C`, the composite z-score in [1] is 0.312; in assay [6], -0.793; in assay [7] it was -0.103; in [8] it was 1.49; in assay [9], 0.152; in assay [10] it was 1.46. Further, the z-score is 0.208 (inactive) in [2], 0.0303 (inactive) in assay [3], 1.97 (inactive) in assay [4] and -0.306 (inactive) in [5].
On to `CC(C)CCN1CCc2nc(COc3ccccc3)c3c(c2C1)CO[C@@H](C)C3`, for which the composite z-score is 0.0335 in [1]; 0.414 in assay [6]; 0.0649 in assay [7]; 0.335 in assay [8]; 0.434 in assay [9]; -0.284 in [10]. Besides, the z-score in assay [2] is -0.265 (inactive); in assay [3] it was -0.372 (inactive); in [4], 3.36 (inactive); in assay [5] it was -1.3 (inactive).
Take `COC(=O)[C@@H]1CC[C@H](C)[C@@H](c2ccc(C)cc2)N1C(=O)c1ccc(C=NO[C@@H]2O[C@H](COC(C)=O)[C@@H](OC(C)=O)[C@H](OC(C)=O)[C@H]2OC(C)=O)cc1`: the composite z-score was -0.0196 in assay [1]; 0.253 in assay [6]; -0.0986 in assay [7]; 0.203 in assay [8]; 0.121 in assay [9]; 0.891 in assay [10]. In addition, the z-score is -3.41 (inactive) in [2], -0.553 (inactive) in assay [3], 2.22 (inactive) in [4] and -0.138 (inactive) in assay [5].
Regarding `CON=Cc1ccc(C(=O)N2[C@H](c3ccc(C)cc3)[C@@H](C)CC[C@H]2C(=O)OC)cc1`, the composite z-score in [1] was -0.0731; in [6], 0.651; in assay [7], 0.0398; in assay [8] it was 0.144; in assay [9] it was 0.568; in [10] it was 0.441. The z-score is -1.63 (inactive) in [2], -0.183 (inactive) in assay [3], 0.336 (inactive) in [4] and -0.158 (inactive) in assay [5].
On to `COc1ccc(COC(=O)NN=C2C[C@@H](O)[C@@H](O)[C@@H]3[C@@H]4C(=O)N(Cc5ccccc5)C(=O)[C@@H]4CC[C@H]23)cc1`, for which the composite z-score was -0.419 in assay [1]; 0.273 in assay [6]; -0.753 in [7]; -0.429 in [8]; -0.186 in [9]; -1.44 in assay [10]. Also, the z-score is -0.541 (inactive) in [2], 0.43 (inactive) in [3], 0.702 (inactive) in assay [4] and -0.0005 (inactive) in assay [5].
For `C[C@@H](ON=C1[C@H]2CCn3c(=O)n(-c4ccccc4)c(=O)n3[C@H]2[C@H](O)[C@@H]2O[C@H]12)c1cn([C@@H]2COC[C@H]2O)nn1`, the composite z-score in [1] stood at 0.134; in assay [6], 0.189; in [7] it was 0.0028; in assay [8], 0.436; in assay [9] it was 0.63; in [10], 0.438. In addition, the z-score is 0.981 (inactive) in assay [2], 0.58 (inactive) in [3], 0.085 (inactive) in assay [4] and 0.258 (inactive) in assay [5].
With `O=C1CCCC=C1C(CCc1ccccc1)OC(=O)c1ccc(Br)cc1` (stereo not given), the composite z-score in [1] is -0.223; in assay [6], 0.0598; in assay [7] it was -0.218; in [8] it was -0.249; in [9] it was 0.0696; in assay [10] it was -0.115. For the same compound, the z-score in [2] was -3.61 (inactive); in assay [3] it was 0.96 (inactive); in assay [4], 0.111 (inactive); in [5], 0.171 (inactive).
`CC(CCN1CCCc2nc(C)c(C)cc21)=NOC(C)CN1CCCCc2nc(C)c(C)cc21` (stereo not given): the composite z-score was 0.277 in assay [1]; 0.666 in assay [6]; 0.0074 in assay [7]; -0.109 in assay [8]; 0.631 in assay [9]; 1.05 in assay [10]. Besides, the z-score in [2] was -0.466 (inactive); in assay [3], -0.624 (inactive); in assay [4] it was -0.31 (inactive); in assay [5] it was 0.527 (inactive).
As to `CCOC(=O)[C@H](Cc1ccccc1)NC(=O)CCC1CC(OC(=O)NCc2cccc3ccccc23)CC2(CCCC(COC(=O)NCc3ccccc3)O2)O1` (stereo not given in full), the composite z-score was 0.0636 in assay [1]; 0.376 in [6]; -0.0259 in [7]; -0.347 in [8]; 0.0167 in assay [9]; 0.58 in assay [10]. In addition, the z-score is -5.15 (inactive) in assay [2], -1.29 (inactive) in assay [3], -0.977 (inactive) in assay [4] and 2.01 (inactive) in assay [5].
Turning to `C=CC[C@@H]1C=C[C@H](ON=C(C)CCC(=O)OC[C@H]2O[C@H](C#Cc3ccccc3)C=C[C@@H]2Oc2ccc(C)cc2)[C@@H](CO)O1`, the composite z-score is 0.0897 in [1]; 0.635 in [6]; -0.0375 in [7]; 0.569 in [8]; 0.185 in assay [9]; 0.795 in [10]. Further, the z-score in assay [2] is -0.273 (inactive); in assay [3], 0.0915 (inactive); in [4] it was -0.306 (inactive); in assay [5] it was 0.435 (inactive).
For `CO[C@H]1COC(=O)CC=C[C@H](C)[C@@H](OC)COC(=O)[C@@H](C)COC(=O)CC=C[C@@H]1C`, the composite z-score in assay [1] was -0.545; in [6] it was -0.411; in [7], -0.331; in [8], 2.79; in assay [9], 2.2; in assay [10], 2.12. Also, the z-score in [2] is -1.66 (inactive); in assay [3] it was 0.0344 (inactive); in assay [4] it was -0.292 (inactive); in [5], -1.02 (inactive).
Consider `O=C1[C@H]2[C@H]3[C@H](O)[C@H](O)CC(=NOC[C@@H](O)COCc4ccco4)[C@@H]3CC[C@H]2C(=O)N1C[C@@H]1CCCO1`, for which the composite z-score in [1] was 0.149; in assay [6], -0.0625; in assay [7] it was -0.263; in assay [8], 3.22; in assay [9], 3.3; in assay [10] it was 1.59. Also, the z-score in [2] was 0.0304 (inactive); in assay [3], 0.835 (inactive); in assay [4], -0.207 (inactive); in [5], -0.0793 (inactive).
